TPT1 inh: Candida albicans TPT1 enzyme inhibitors, primary screen, biochemical, fluorescence polarization; AID 1962, 2009; inhibition, % at 5 µM; 0.81% of 300,000 active; tRNA 2'-phosphotransferase TPT1 (Candida albicans SC5314); recombinant caTPT1, FP RNA substrate dephosphorylation;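 active means inhibition above the mean of all tested compounds plus 3 SD, set per screening campaign, cut at about 24% in these data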
dFosB act: activators of delta FosB homodimer, primary screen, biochemical, fluorescence polarization, TAMRA-CDK5 oligo, single point; Protein FosB (Mus musculus), P13346; purified delta FosB; percent of positive-control signal above neutral wells; activation, % at 25 µM; 0.99% of 340,000 active; AID 493131, 2011;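 active means mean activation above about 17%, with every replicate also reaching it, limit read from the data, passing the limit was not always enough; inconclusive means only one of the two conditions met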
EBNA-1 inhibitor: EBNA-1 DNA-binding inhibitors, primary screen, biochemical, fluorescence polarization; AID 1950, 2009; 0.34% of 300,000 active; inhibition, % at 14.8 µM; in the data active means inhibition above about 28%
ZTA DNA inh: counter-screen for EBNA-1 inhibitors: inhibitors of Epstein-Barr virus ZTA | ZTA-DNA binding, fluorescence polarization | P03206 | AID 2234 | inhibition, % at 11 µM | 0.15% of 320,000 active; in the data active means inhibition above about 33%
Target sequence (P03206 whole entry, looked up): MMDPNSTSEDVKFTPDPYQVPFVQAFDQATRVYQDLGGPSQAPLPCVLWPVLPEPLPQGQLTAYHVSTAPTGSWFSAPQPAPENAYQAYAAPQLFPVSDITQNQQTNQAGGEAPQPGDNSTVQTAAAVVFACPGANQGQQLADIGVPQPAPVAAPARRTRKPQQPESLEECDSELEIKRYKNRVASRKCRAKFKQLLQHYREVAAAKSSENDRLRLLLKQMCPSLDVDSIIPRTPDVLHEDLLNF
Rpn11 inh: Rpn11 (PSMD14) deubiquitinase inhibitors, primary screen, biochemical, fluorescence polarization, uHTS. human 26S proteasome, Ub4-pepOG fluorescence polarization; 20S core pre-blocked with epoxomicin. inhibition, % at 20 µM. 0.59% of 360,000 active;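 active means inhibition at 20 µM, scaled to each plate's controls, above about 33%, limit read from the data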
NR3A LBD binder: binders of NR3A ligand-binding domain, primary screen, biophysical, differential scanning fluorimetry, uHTS; Glutamate receptor ionotropic, NMDA 3A (GRIN3A) ligand-binding domain; NR3A LBD differential scanning fluorimetry, Tm shift; 0% = protein alone, 100% = glycine-bound protein; Tm shift relative to glycine control, % at 25 µM; 2.5% of 340,000 active;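 active means melting temperature shift of at least 10% of the positive control shift, at one fixed dose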
Rpn11 inh conf: Rpn11 (PSMD14) deubiquitinase inhibitors, confirmation, biochemical, fluorescence polarization, single concentration | shares compounds with Rpn11 inh | purified human 26S proteasome, Ub4-pepOG fluorescence polarization; proteasome pretreated with epoxomicin | inhibition, % at 20 µM | 29% of 1,900 active | AID 602318, 2012
MMP-2 inh: MMP-2 enzyme inhibition, confirmation, counter-screen for RPN11 inhibitor project, biochemical, fluorescence, single concentration. shares compounds with Rpn11 inh. recombinant MMP-2, FRET peptide cleavage fluorescence. inhibition, % at 20 µM. 4% of 1,900 active. AID 602330, 2012;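 further: human MMP-2 activated beforehand with APMA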
Thrombin inh: bovine thrombin protease inhibition, confirmation, counter-screen for Rpn11 inhibitor project, biochemical, fluorescence polarization, single concentration; AID 602333, 2012; bovine thrombin cleavage of Ub4-pepOG; shares compounds with Rpn11 inh; 13% of 1,900 active; inhibition, % at 20 µM;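 active means mean inhibition at least 40% at 20 µM, or signal 3 deviations below plate average, so some actives read negative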
A number is an active result; i = inactive; ? = inconclusive; nt = no result given. Compounds with a hit are over-represented: about 4.5% of the library has one in this group of screens. Unless noted, no stated cut-off is given here; in the data, active means inhibition above about 40%; inactive means the rest.

SMILES	TPT1 inh	dFosB act	EBNA-1 inhibitor	ZTA DNA inh	Rpn11 inh	NR3A LBD binder	Rpn11 inh conf	MMP-2 inh	Thrombin inh
O=C(O)/C=C/c1cn(Cc2ccccc2)nc1-c1ccccc1	i	i	i	i	i	i	nt	nt	nt
COc1ccc(S(=O)(=O)N(CCc2ccccc2)CC(=O)N/N=C/c2ccc3c(c2)OCO3)cc1	i	i	i	i	i	i	nt	nt	nt
Clc1ccc(Nc2nc3ccccc3n3nnnc23)cc1	i	i	i	i	43.7	i	i	i	i
Cn1nc(C(C)(C)C)cc1N1C(=O)CCC1(C)C(=O)NC1CCCC1 (stereo unspecified)	nt	nt	nt	nt	i	nt	nt	nt	nt
Oc1nc(Nc2ccc(Cl)cc2Cl)sc1/C=C1\C=Nc2ccccc21	i	i	i	i	56	23	60	i	45
COc1ccc(/C=c2\sc3nc(-c4ccccc4)c(-c4ccccc4)n3c2=O)cc1OC	i	i	i	i	140	i	i	i	i
COc1ccccc1Cc1c(-c2ccc(C)cc2)nc2ccc(Br)cn12	nt	nt	nt	nt	48	nt	i	i	i
Nc1c(C(=O)N/N=C/c2ccc(Cl)cc2)cnn1-c1ccccc1	i	i	i	i	i	i	nt	nt	nt
NC(=O)CC(NC(=O)Cc1ccc(Cl)cc1)c1ccc(NC2CCCC2)c([N+](=O)[O-])c1 (stereo unspecified)	i	i	i	i	45	i	47	i	i
COc1ccc2c(C)nc(Nc3nc(-c4ccccc4)cc(=O)[nH]3)nc2c1	i	i	i	i	45	i	i	i	i
CS(=O)(=O)C1=NSC2=NC(=O)/C(=C\c3cccn3-c3ccccc3Cl)C(=N)N21	i	i	i	i	59	i	79	i	i
O=C(Nc1ccc(Cl)cn1)c1ccc2nccnc2c1	i	i	i	i	i	i	nt	nt	nt
CCc1ccc(-n2cccc2/C=C2/C(=N)N3C(=NC2=O)SN=C3S(C)(=O)=O)cc1	i	i	i	i	60	i	64	i	45
CCN(CC)c1nc2c3c(nc4c(c3c1C#N)CC(=O)N4c1ccc(Cl)cc1)NC(C)=N2	i	i	i	i	43	i	i	i	i
CCN(CC)c1ccc(-c2nn3c(-c4ccccc4OC)nnc3s2)cc1	i	i	i	i	i	i	nt	nt	nt
CCOC(=O)c1c(NC(=S)Nc2ccccc2)sc2c1CC(C)(C)SC2	i	i	i	i	42	13	i	81	i
COc1ccc(C2CC(c3cccc([N+](=O)[O-])c3)=NN2/C(C)=C/C(C)=O)cc1 (stereo unspecified)	nt	nt	nt	nt	90	nt	142	i	151
Cc1ccc(C)c(S(=O)(=O)NCCN2CCOCC2)c1	i	i	i	i	i	i	nt	nt	nt
N#Cc1ccc(S(=O)(=O)N2CCN(C(=O)c3cn(-c4ccccc4)nc3-c3cccnc3)CC2)cc1	nt	i	nt	nt	i	i	nt	nt	nt
CCCCc1ccc(NC(=S)Nc2cccnc2)cc1	i	i	i	i	i	i	nt	nt	nt
CCCN(CCC)CCN1C(=O)C2C(C(=O)Nc3cccc(SC)c3)C3C=CC2(O3)C1C(=O)NC1CCCCC1 (stereo unspecified)	i	i	i	i	i	i	nt	nt	nt

Screening results from PubChem BioAssay.
